High-throughput results deposited in PubChem by National Center for Advancing Translational Sciences (NCATS).
Compounds with a hit are over-represented: about 3.4% of the library has one in this group of screens.
VDR inhibitor = blocks the human vitamin D receptor | Potency, µM, for inactives: max response, negative = inhibition, hits mostly inhibitors | VDR-SRC2-3 peptide fluorescence polarization, 2 h | P11473 | 0.93% of 400,000 active | AID 504847; note: potency is the fitted concentration of half-maximal effect; % is set by controls: 0 for no effect and ±100 for the full control effect
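FP read-out; VDR + SRC2-3 coactivator peptide; 23 nl compound by pintool; 2 h RT incubation; reagents held at 4 deg C, protected from light.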
PKM2 activator = increases activity of human pyruvate kinase M2. P14618. purified PKM2, Kinase-Glo ATP luminescence, activation; response scale: 0% is enzyme alone, no compound. Potency, µM (top dose mostly 57.5 µM), without a hit: at the top dose activation, most hits filed as activators. 0.34% of 260,000 active; note: potency is the fitted concentration of half-maximal effect; % is set by controls: 0 for no effect and ±100 for the full control effect; nearly all actives have a fitted effect of over 55% in size
Target sequence (P14618 whole entry, looked up): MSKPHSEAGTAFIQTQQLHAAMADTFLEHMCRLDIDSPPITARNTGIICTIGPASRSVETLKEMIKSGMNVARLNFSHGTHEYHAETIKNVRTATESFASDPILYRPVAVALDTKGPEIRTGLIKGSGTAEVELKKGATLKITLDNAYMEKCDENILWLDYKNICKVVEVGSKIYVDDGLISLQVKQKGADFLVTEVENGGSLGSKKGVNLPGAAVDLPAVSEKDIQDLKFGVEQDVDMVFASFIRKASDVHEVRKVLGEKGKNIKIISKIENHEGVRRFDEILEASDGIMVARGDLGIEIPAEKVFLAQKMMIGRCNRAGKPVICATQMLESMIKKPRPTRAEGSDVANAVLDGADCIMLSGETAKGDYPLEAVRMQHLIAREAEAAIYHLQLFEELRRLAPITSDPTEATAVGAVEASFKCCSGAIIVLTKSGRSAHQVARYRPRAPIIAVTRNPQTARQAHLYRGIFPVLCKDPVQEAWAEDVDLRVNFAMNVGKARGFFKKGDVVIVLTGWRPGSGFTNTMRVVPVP
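Purified hPK-M2 (>95%) run at intermediate activity with 0.1 mM ADP and 0.5 mM PEP in 50 mM imidazole pH 7.2, KCl, MgCl2; 1 h room temperature. ATP formed read by Kinase-Glo luminescence; normalized to uninhibited and no-enzyme controls.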
PLK1 PBD inh = PLK1 (human) polo-box domain binding inhibition. P53350. Potency, µM, without a hit: max response, negative = inhibition, usual class: inhibitors. Plk1 PBD binding of FITC phosphopeptide, fluorescence polarization. AID 720504. 2.8% of 360,000 active; note: potency is the fitted concentration of half-maximal effect; series mostly up to about 57 µM; % is set by controls: 0 for no effect and ±100 for the full control effect; nearly all actives have a fitted effect of over 65% in size
GCN5L2 inh = blocks human GCN5L2 histone acetyltransferase. Potency, µM (series often up to 58.9 µM), for the others: at the highest dose activity change, negative = inhibition, most hits filed as inhibitors. 0.21% of 390,000 active. GCN5L2 HAT assay, ThioGlo1 CoA-SH fluorescence. Q92830. AID 504327; note: potency is the fitted concentration of half-maximal effect; % is set by controls: 0 for no effect and ±100 for the full control effect
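GCN5L2 (20 nM) in 50mM HEPES pH 7.5, 0.1mM EDTA, 0.01% Tween-20 preincubated 15 min with compounds at room temperature. Reaction started with H3(1-25) 75uM, acetyl-CoA 70uM, ThioGlo1 50uM; CoA-thiol fluorescence (Ex340/Em540) read at 0 and 20 min.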
Mito fusion act = blocks mitochondrial division or promotes mitochondrial fusion; 0.23% of 320,000 active; Potency, µM (top dose mostly 46.1 µM), for inactives: at the top dose growth rescue (activation), usual class: activators; S. cerevisiae fusion-defective mutant growth rescue, CellTiterGlo 48 h; note: potency is the fitted concentration of half-maximal effect; % of control where 0% means no effect; nearly all actives have a fitted effect of over 45% in size
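S. cerevisiae fusion-defective temperature-sensitive mutants (e.g. fzo1-1, mgm1-5) grown 48 h at 37C in YPEG (ethanol/glycerol non-fermentable) medium with 23 nl compound per well; growth rescue read as CellTiterGlo luminescence.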
GLS inh = glutaminase GLS (human) inhibition | 0.21% of 410,000 active | Potency, µM (highest dose often 45.5 µM), inactives show at the highest dose activity change, negative = inhibition, actives largely listed as inhibitors | GLS enzymatic activity, qHTS titration | O94925 | AID 624170; note: potency is the fitted concentration of half-maximal effect; % is set by controls: 0 for no effect and ±100 for the full control effect
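hKGA in 45 mM KH2PO4 (pH 8.2), 0.02% Tween-20 with compound, then 1mM L-Glutamine (stock as added) plus glutamate oxidase/HRP/Amplex red coupling mix. Fluorescence read initially and after 30 min at RT; signal change reflects glutamate formation.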
USP1 UbRho = blocks human USP1/UAF1 cleavage of Ub-Rhodamine; shares compounds with VDR inhibitor; Ub-Rhodamine cleavage, fluorescence kinetic read; Potency, µM (highest dose often 56.8 µM), inactives show at the top dose activity change, negative = inhibition, actives largely listed as inhibitors; 50% of 50 active
VDR confirm = confirmation of human vitamin D receptor inhibitors; Potency, µM, hits mostly inhibitors; shares compounds with VDR inhibitor; VDR-coactivator inhibition assay, qHTS confirmation; 89% of 840 active; note: potency is the fitted concentration of half-maximal effect
VDR FP = confirmation of human VDR-coactivator binding inhibitors, fluorescein label; VDR-coactivator binding, fluorescein fluorescence polarization; 48% of 840 active; shares compounds with VDR inhibitor; Potency, µM (series often up to 57.1 µM), without a hit: at the top dose activity change, negative = inhibition, actives largely listed as inhibitors; note: potency is the fitted concentration of half-maximal effect
VDR bla = VDR (human) inhibition, cell-based beta-lactamase validation; shares compounds with VDR inhibitor; VDR beta-lactamase reporter cells, FRET ratio; cells co-treated with VDR agonist LG190178; Potency, µM (titrated, usually from 46.1 µM), for inactives: top-dose activity change, negative = inhibition, usual class: inhibitors; 23% of 840 active; AID 602202; note: potency is the fitted concentration of half-maximal effect; % is set by controls: 0 for no effect and ±100 for the full control effect
VDR cytotox = cell toxicity, VDR inhibitor hit counter-screen | shares compounds with VDR inhibitor | cytotoxicity counter-screen, cell viability, qHTS | Potency, µM (top dose mostly 48.3 µM), inactives show top-dose activity change, negative = cytotoxicity, actives largely listed as cytotoxic | 18% of 840 active | AID 602204;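 note: potency is the fitted concentration of half-maximal effect; plate controls were DMSO for no effect and high-concentration cycloheximide for full effect; nearly all actives have a fitted effect of over 75% in size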
* = called active by the depositor. Calls come from the whole dose curve; as a rule, active = well fitted curve in the direction sought with a large enough effect; inconclusive = small, poorly fitted or top-dose-only effect, or another doubt; inactive = no such curve, though single readings can be large; an effect the other way counts as inactive or inconclusive.

How did CC1CCN(CCNC(=O)c2ccc3c(=O)n(Cc4ccc(Cl)cc4)c(=S)[nH]c3c2)CC1 do in these assays?
VDR inhibitor: -2%; PLK1 PBD inh: -4%; GCN5L2 inh: -1%; Mito fusion act: -10%; GLS inh: -6%

What do the screens show for `Ic1ccc(N2CCN(Cc3c[nH]c4ncccc34)CC2)cc1`?
VDR inhibitor: inconclusive; PLK1 PBD inh: -13%; GCN5L2 inh: inconclusive; Mito fusion act: inconclusive; GLS inh: 10%; USP1 UbRho: inconclusive

Results for COc1cc(OC)cc(-n2nnnc2SCC(=O)N2CCCC2)c1 ?
VDR inhibitor: 3%; PKM2 activator: 4%; PLK1 PBD inh: 0%; GCN5L2 inh: 0%; Mito fusion act: -3%; GLS inh: 3%

Results for CCOC(=O)c1c(C)oc2c1c1c(c3ccccc32)OCN(Cc2cccnc2)C1 ?
VDR inhibitor: inconclusive; PKM2 activator: 12%; PLK1 PBD inh: 4.7µM*; GCN5L2 inh: -12%; Mito fusion act: 21%; GLS inh: 17%; VDR confirm: 11*; VDR FP: 7.9µM*; VDR bla: 4%; VDR cytotox: inconclusive

How did Cc1cc(C(=O)COc2cc(F)ccc2[N+](=O)[O-])c(C)n1CC1CCCO1 (stereo not given) do in these assays?
VDR inhibitor: 23%; PLK1 PBD inh: -19%; GCN5L2 inh: -1%; GLS inh: 10%

How did O=C(O)CCS(=O)(=O)c1cccc2cccnc12 do in these assays?
VDR inhibitor: -5%; PKM2 activator: -3%; PLK1 PBD inh: -6%; GCN5L2 inh: inconclusive; Mito fusion act: -1%; GLS inh: 1%

Results for N#C[C@H]1C[C@H]2C[C@@H]2N1C(=O)[C@@H](N)C12CC3CC(CC(O)(C3)C1)C2 ?
GLS inh: -8%

How did Cc1ccc2c(c1)C(=O)C(=O)N2Cc1ccc(Br)cc1 do in these assays?
VDR inhibitor: 22µM*; PLK1 PBD inh: inconclusive; GCN5L2 inh: -4%; GLS inh: -4%; VDR confirm: 8.4*; VDR FP: inconclusive; VDR bla: -21%; VDR cytotox: inconclusive

What do the screens show for `Cc1sc2c(c1C)C(=O)NC(c1ccccc1F)N2` (stereo not given)?
VDR inhibitor: 32µM*; PKM2 activator: -7%; PLK1 PBD inh: 2.1µM*; GCN5L2 inh: -29%; Mito fusion act: -13%; GLS inh: -3%; VDR confirm: 6.7*; VDR FP: inconclusive; VDR bla: 9%; VDR cytotox: 2%

How did O=C(Nc1ccc(Nc2ccccc2)cc1)c1c(F)c(F)c(F)c(F)c1F do in these assays?
VDR inhibitor: 11%; PKM2 activator: 1%; PLK1 PBD inh: -8%; GCN5L2 inh: -9%; Mito fusion act: 1%; GLS inh: inconclusive

What do the screens show for `N#C/C(=C1\C(=O)Nc2c(Cl)cc(Cl)cc21)c1nnc2n1CCCCC2`?
VDR inhibitor: 28µM*; PKM2 activator: -16%; PLK1 PBD inh: inconclusive; GCN5L2 inh: -7%; Mito fusion act: -9%; GLS inh: 23%; VDR confirm: 6.7*; VDR FP: 25µM*; VDR bla: 35%; VDR cytotox: 18%

What do the screens show for `CCOc1ccc(/C=C/[N+](=O)[O-])c2ccccc12`?
VDR inhibitor: 20µM*; PKM2 activator: -1%; PLK1 PBD inh: 3.4µM*; GCN5L2 inh: inconclusive; Mito fusion act: -16%; GLS inh: 51%; VDR confirm: 6.7*; VDR FP: inconclusive; VDR bla: inconclusive; VDR cytotox: inconclusive

Results for CCOC(=O)c1sc(NC(=O)C(C)C)c(C#N)c1C ?
VDR inhibitor: 28µM*; PKM2 activator: -4%; PLK1 PBD inh: 3µM*; GCN5L2 inh: -2%; Mito fusion act: 2%; GLS inh: inconclusive; VDR confirm: 3.8*; VDR FP: inconclusive; VDR bla: -8%; VDR cytotox: -4%

How did O=S(=O)(Nc1ccc(O)c(Sc2nc3ccccc3s2)c1)c1ccc(F)cc1 do in these assays?
VDR inhibitor: -19%; PKM2 activator: 2%; PLK1 PBD inh: -21%; GCN5L2 inh: -4%; Mito fusion act: 21%; GLS inh: -27%

How did O=C(O)CSc1cc(NS(=O)(=O)c2ccc(Br)cc2)c2ccccc2c1O do in these assays?
VDR inhibitor: 16µM*; PLK1 PBD inh: 4.7µM*; GCN5L2 inh: 38%; Mito fusion act: -42%; GLS inh: inconclusive; VDR confirm: 4.2*; VDR FP: 18µM*; VDR bla: -28%; VDR cytotox: inconclusive

How did O=[N+]([O-])c1ccc(C[n+]2cccc3ccccc32)cc1 do in these assays?
VDR inhibitor: -13%; PKM2 activator: 1%; PLK1 PBD inh: 5%; GCN5L2 inh: -20%; Mito fusion act: -2%; GLS inh: 10%

What do the screens show for `CCCC[C@H](NC(=O)[C@H](CC(C)C)NC(=O)CNC(=O)[C@@H](NC(=O)[C@H](Cc1ccccc1)NC(=O)[C@H](CO)NC(=O)[C@@H](N)CC(=O)O)C(C)C)C(N)=O`?
VDR inhibitor: 1%; GCN5L2 inh: 0%

How did Cc1ccc(C(=O)c2c(C)oc3c2C(=O)C(=O)c2ccccc2-3)cc1 do in these assays?
VDR inhibitor: 3.5µM*; PKM2 activator: -4%; PLK1 PBD inh: inconclusive; GCN5L2 inh: -5%; Mito fusion act: -15%; GLS inh: 0%; VDR confirm: 1.5*; VDR FP: 4µM*; VDR bla: inconclusive; VDR cytotox: 5.6µM*
